Compound activity from PubChem BioAssay.
This is a sample that favours compounds with a hit; in the whole collection about 1.9% have one here.
MEX-5 binding: C. elegans MEX-5 TCR-2 RNA binding activity. MEX-5/FITC-TCR2 RNA binding, fluorescence polarization; stronger effect = lower value. activity score (negative = inhibition of binding), % at 10 µM. 0.38% of 300,000 active;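 active = inhibition past about -25% in most replicates, and total fluorescence under double the plate's negative control median, limit read from the data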;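 note: 0% = DMSO and -100% = 5 µM competing unlabeled TCR2 RNA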
LANA-H2A inh: blocks KSHV LANA binding to histone H2A/H2B | Q9QR71 | cell-free LANA-H2A/H2B peptide, fluorescence polarization | inhibition, % (no concentration beside the values) | 0.6% of 320,000 active; in the data active = inhibition mostly above about 10%, no sharp cut-off; inactive = mostly below about 6.7%
GLD-1 RNA inh: GLD-1-TGE RNA interaction inhibition (C. elegans); Q17339; purified GLD-1 + fluorescein TGE RNA, fluorescence polarization; inhibition, % at 5.96 µM; 0.44% of 320,000 active; AID 2280;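 active = percent inhibition above a per-plate cutoff, the plate mean of test compounds plus 3 SD, cut at about 30% in these data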;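 note: 0% = DMSO wells with GLD-1 and probe and 100% = wells lacking GLD-1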
CR mimetic SO: caloric restriction mimetics inhibiting age-related superoxide in yeast; superoxide response (% of plate mean), % at 10 µM; S. cerevisiae aged cells, superoxide DHE fluorescence; stronger effect = lower value; 0.18% of 330,000 active;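 active = superoxide response under a set limit, about three screen SD below normal, cut at about 65% in these data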;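 note: yeast aged for seven days with compound at 30 °C before DHE staining; 100% = average MFI of all compound-treated wells on the plate with controls excluded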
MCL1-BIM inh: disrupts human MCL1 binding to BIM-BH3 peptide; Q07820; inhibition, % at 10.9 µM; GST-MCL1 / FITC-Bim-BH3 fluorescence polarization; 0.68% of 320,000 active;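 active = inhibition above the mean inhibition of all tested compounds plus 3 SD, set per campaign, cut at about 40% in these data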;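 note: 0% = DMSO wells and 100% = unlabeled Bim-BH3 peptide control; higher means more loss of mP so more displacement of Bim peptide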
Target sequence (Q07820 whole entry, looked up): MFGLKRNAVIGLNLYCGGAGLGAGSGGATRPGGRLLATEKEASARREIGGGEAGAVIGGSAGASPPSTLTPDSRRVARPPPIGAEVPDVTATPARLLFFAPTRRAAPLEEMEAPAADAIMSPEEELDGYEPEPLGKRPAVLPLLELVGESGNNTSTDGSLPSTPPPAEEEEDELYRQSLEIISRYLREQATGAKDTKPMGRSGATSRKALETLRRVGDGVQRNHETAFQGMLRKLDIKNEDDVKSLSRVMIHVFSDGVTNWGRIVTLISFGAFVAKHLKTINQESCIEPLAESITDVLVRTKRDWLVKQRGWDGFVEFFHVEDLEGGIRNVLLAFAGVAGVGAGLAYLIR
Bcl-xL primary: inhibitors of human Bcl-xL; 0.7% of 320,000 active; AID 2129; Q07817; inhibition, % at 10.9 µM; GST-Bcl-xL / FITC-Bim BH3 peptide fluorescence polarization;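 active = inhibition above the mean of all tested compounds plus 3 SD, cutoff set per campaign, cut at about 30% in these data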;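 note: 0% = DMSO wells and 100% = unlabeled Bim-BH3 peptide competitor; inhibitors lower millipolarization by displacing the labeled peptide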
Target sequence (Q07817 whole entry, looked up): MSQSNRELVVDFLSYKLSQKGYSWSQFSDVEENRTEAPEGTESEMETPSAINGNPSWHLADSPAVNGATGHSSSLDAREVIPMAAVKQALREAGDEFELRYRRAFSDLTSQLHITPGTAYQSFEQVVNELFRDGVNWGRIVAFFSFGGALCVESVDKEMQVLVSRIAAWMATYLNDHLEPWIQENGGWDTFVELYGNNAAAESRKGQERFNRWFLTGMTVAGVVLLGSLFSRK
CR mimetic CP: confirmation of caloric restriction mimetics inhibiting yeast age-related superoxide; shares compounds with CR mimetic SO; S. cerevisiae aging, superoxide DHE fluorescence; stronger effect = lower value; superoxide response (% of plate), % at 10 µM; 1% of 850 active; AID 434994;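 active = superoxide signal below 65% of the plate average of sample wells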;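 note: cells aged with compound for 7 days at 30 degrees C before staining; 100% equals mean DHE fluorescence of all compound wells on the plate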
DHE counter: DHE fluorescence interference, counter-screen artifact | AID 435000 | fluorescence response, % at 10 µM | shares compounds with CR mimetic SO | 850 tested, under 10 active | S. cerevisiae BY4741, flow cytometry; stronger effect = lower value;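 active = fluorescence response below 15%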;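 note: percent of the mean fluorescence averaged over all compound wells on the plate; lower means stronger quenching of DHE signal or ROS scavenging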
* hit, by the source's call; ! = not confirmed by another sample.

How did O=C(Nc1ncc2c(n1)-c1ccccc1CC2)c1ccc(Cl)cc1 do in these assays?
MEX-5 binding: -4.1; LANA-H2A inh: 5.3; GLD-1 RNA inh: 3.8; CR mimetic SO: 116.1; MCL1-BIM inh: 8.6; Bcl-xL primary: 2.7

How did Cc1ccc(-c2nnc(Nc3ccccc3)c3ccccc23)cc1S(=O)(=O)NCC1CCCO1 (stereo unspecified) do in these assays?
MEX-5 binding: 2.9; LANA-H2A inh: -1.8; GLD-1 RNA inh: 3.2; CR mimetic SO: 84.6; MCL1-BIM inh: 1.0; Bcl-xL primary: 4.8; CR mimetic CP: 97.9; DHE counter: 102.4

How did CC(C(=O)N(C)C1CCS(=O)(=O)C1)N1C(=O)/C(=C/c2ccc(F)cc2)SC1=S (stereo unspecified) do in these assays?
MEX-5 binding: -2.0; LANA-H2A inh: -2.0; GLD-1 RNA inh: 1.4; CR mimetic SO: 105.3; MCL1-BIM inh: 9.3; Bcl-xL primary: 3.8

How did c1cnc2c(c1)ccc1cccnc12 do in these assays?
MEX-5 binding: 1.6; LANA-H2A inh: 20.6*!; GLD-1 RNA inh: 4.6; CR mimetic SO: 63.7*!; MCL1-BIM inh: 1.5; Bcl-xL primary: -4.5; CR mimetic CP: 88.9; DHE counter: 105.1

Results for CCCCOc1ccc(-c2cc(C(=O)NNC(=S)NCC)c3ccccc3n2)cc1 ?
MEX-5 binding: 3.5; LANA-H2A inh: -6.4; GLD-1 RNA inh: 7.9; CR mimetic SO: 61.7*; MCL1-BIM inh: 17.0; Bcl-xL primary: 7.6; CR mimetic CP: 123.3; DHE counter: 106.5

How did CCN1CCN(CC(=O)Nc2c(OC)cccc2OC)CC1 do in these assays?
MEX-5 binding: 0.3; LANA-H2A inh: 0.6; GLD-1 RNA inh: -3.5; CR mimetic SO: 100.1; MCL1-BIM inh: 9.8; Bcl-xL primary: 0.6

What do the screens show for `CCN(CC)S(=O)(=O)c1cc(NC(=O)CCn2[nH]c(=O)ccc2=O)ccc1C`?
LANA-H2A inh: -2.1; GLD-1 RNA inh: -0.4; CR mimetic SO: 93.1

How did O=C(C[C@@H]1C/C=C\C[C@H](Cc2ccc(F)cc2)C(=O)OC[C@@H](c2ccccc2)NC1=O)NCCO do in these assays?
LANA-H2A inh: 1.5; GLD-1 RNA inh: 6.5; CR mimetic SO: 111.1

What do the screens show for `CCN(CC)c1ccc(/C=C(\C#N)C(=O)NCc2ccccc2)cc1`?
MEX-5 binding: -3.3; LANA-H2A inh: 1.2; GLD-1 RNA inh: -42.0; CR mimetic SO: 129.3; MCL1-BIM inh: -10.7; Bcl-xL primary: -3.3

What do the screens show for `Nc1ccc(-c2cnc3ccccc3n2)cc1`?
MEX-5 binding: -1.4; LANA-H2A inh: -6.1; GLD-1 RNA inh: 4.5; CR mimetic SO: 82.6; MCL1-BIM inh: 3.9; Bcl-xL primary: 2.0

How did CN(C)CCP(=O)(c1ccccc1)c1ccccc1 do in these assays?
MEX-5 binding: 2.4; LANA-H2A inh: -9.6; GLD-1 RNA inh: -0.4; CR mimetic SO: 103.9; MCL1-BIM inh: -0.4; Bcl-xL primary: 5.4

Results for CN(NC1OC(=O)c2ccccc21)c1ccc(Cl)cc1[N+](=O)[O-] (stereo unspecified) ?
MEX-5 binding: -3.7; LANA-H2A inh: -0.5; GLD-1 RNA inh: 1.7; CR mimetic SO: 55.3*; MCL1-BIM inh: 3.1; Bcl-xL primary: 9.4; CR mimetic CP: 82.6; DHE counter: 111.4

How did COc1ccc(CC(=O)Nc2cc(S(=O)(=O)N3CCOCC3)ccc2N2CCCC2)cc1OC do in these assays?
LANA-H2A inh: -1.6; GLD-1 RNA inh: 0.3; CR mimetic SO: 93.3; CR mimetic CP: 84.1; DHE counter: 91.7

Results for O=c1[nH]nc(SCc2ccccc2)n1C1CC2C=CC1C2 (stereo unspecified) ?
MEX-5 binding: -0.6; LANA-H2A inh: 6.4; GLD-1 RNA inh: 2.1; CR mimetic SO: 100.1; MCL1-BIM inh: 3.8; Bcl-xL primary: 5.2

How did Nc1ccc(S(=O)(=O)Nc2ccc(S(N)(=O)=O)cc2)cc1 do in these assays?
MEX-5 binding: 0.8; LANA-H2A inh: 5.5; GLD-1 RNA inh: 9.4; CR mimetic SO: 97.2; MCL1-BIM inh: 4.8; Bcl-xL primary: 1.7; CR mimetic CP: 117.8; DHE counter: 105.4

What do the screens show for `Nc1ccc(Oc2ccc3nc(-c4ccccc4)c(-c4ccccc4)nc3c2)cc1`?
MEX-5 binding: 1.8; LANA-H2A inh: -3.7; GLD-1 RNA inh: -3.4; CR mimetic SO: 99.7; MCL1-BIM inh: -0.5; Bcl-xL primary: 3.8

Results for CC1CN(CCOc2ccccc2C(C)C)CC(C)O1 (stereo unspecified) ?
MEX-5 binding: -2.6; LANA-H2A inh: 5.3; GLD-1 RNA inh: 3.8; CR mimetic SO: 95.8; MCL1-BIM inh: 1.7; Bcl-xL primary: 2.4

What do the screens show for `O=C(Nc1ccc2nc3ccccc3nc2c1)c1ccccc1`?
MEX-5 binding: -7.9; LANA-H2A inh: 4.4; GLD-1 RNA inh: 20.5; CR mimetic SO: 46.5*; MCL1-BIM inh: 19.3; Bcl-xL primary: 31.4*; CR mimetic CP: 59.1*; DHE counter: 94.2

How did O=C(NCc1ccccc1CN1CCCC1)c1cccc(S(=O)(=O)N2CCOCC2)c1 do in these assays?
LANA-H2A inh: -1.7; GLD-1 RNA inh: 0.0; CR mimetic SO: 118.4; MCL1-BIM inh: 7.3; Bcl-xL primary: 5.9

What do the screens show for `COc1ccc(C(=O)NCCCn2ccnc2)cc1[N+](=O)[O-]`?
MEX-5 binding: 1.2; LANA-H2A inh: 1.2; GLD-1 RNA inh: -4.2; CR mimetic SO: 100.5; MCL1-BIM inh: 4.3; Bcl-xL primary: 7.0

How did CCCCCC(=O)Nc1cccc2ccccc12 do in these assays?
MEX-5 binding: 0.2; LANA-H2A inh: 2.2; GLD-1 RNA inh: 0.5; CR mimetic SO: 119.4; MCL1-BIM inh: 6.4; Bcl-xL primary: 4.8

How did NC(=O)CCn1c2ccccc2c2ccccc21 do in these assays?
MEX-5 binding: -1.0; LANA-H2A inh: -1.6; GLD-1 RNA inh: 0.9; CR mimetic SO: 102.2; MCL1-BIM inh: -7.8; Bcl-xL primary: -3.0; CR mimetic CP: 98.1; DHE counter: 98.5

Results for Cc1csc(Nc2cccc3ccccc23)n1 ?
MEX-5 binding: -0.4; LANA-H2A inh: 2.7; GLD-1 RNA inh: 6.1; CR mimetic SO: 95.5; MCL1-BIM inh: 10.3; Bcl-xL primary: 2.3
